Assay results: PubChem BioAssay (NCI)
The panel holds about 79,000 compounds, 15% with a hit somewhere; the sample as a whole holds those more often. Activity calls are given as the source filed them. Rule as the data show it: active = growth inhibition above about 70%; inactive = the rest.

Experiments:
[1] = NCI Yeast Anticancer Drug Screen. Data for the rad52 strain (AID 147);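 also: 0% = growth of vehicle-treated control cultures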; details: S. cerevisiae rad52 mutant growth inhibition, active compounds read high
How it was run: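 Read-out: growth inhibition versus vehicle-treated controls. Cells were a DNA repair-deficient yeast strain treated with compounds.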

[2] = NCI Yeast Anticancer Drug Screen. Data for the wt1 strain (AID 149);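 also: 0% = growth of vehicle-treated wt1 cultures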; details: S. cerevisiae wt1 strain (SPY 50644) growth inhibition, active compounds read high
How it was run: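 Yeast wt1 strain exposed to compounds; growth inhibition measured relative to vehicle-treated controls.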

[3] = NCI Yeast Anticancer Drug Screen. Data for the rad50EPP+ strain (AID 151);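 also: 0% = growth of vehicle-treated control cultures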; details: S. cerevisiae rad50 mutant strain, active compounds read high
How it was run: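 Growth inhibition read against vehicle controls in rad50EPP+ yeast, a strain altered in DNA damage repair, after compound exposure.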

[4] = NCI Yeast Anticancer Drug Screen. Data for the rad50 strain (AID 155);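 also: 0% = growth of vehicle-only cultures of the same strain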; details: S. cerevisiae rad50 strain growth inhibition, active compounds read high
How it was run: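 Yeast carrying a defined DNA repair defect were exposed to test compounds, and growth was compared with vehicle-treated controls to give percent inhibition.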

[5] = NCI Yeast Anticancer Drug Screen. Data for the mec2-1 strain (AID 157); details: S. cerevisiae mec2-1 strain, active compounds read high
How it was run: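 Yeast mec2-1 mutant treated with compound. Readout: growth inhibition vs vehicle controls.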

[6] = NCI Yeast Anticancer Drug Screen. Data for the rad14 strain (AID 159);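 also: 0% = growth of vehicle-treated control cultures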; details: S. cerevisiae rad14 strain growth inhibition, active compounds read high
How it was run: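 Yeast cells carrying a defined DNA-repair defect were exposed to compounds, and growth inhibition was calculated relative to vehicle-treated control cultures.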

[7] = NCI Yeast Anticancer Drug Screen. Data for the sgs1 mgt1 strain (AID 161);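 also: 0% = growth of cultures given vehicle only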; details: S. cerevisiae sgs1 mgt1 strain, active compounds read high
How it was run: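 Read-out: growth inhibition vs vehicle controls. Cells: mutant yeast strain deficient in DNA damage repair.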

[8] = NCI Yeast Anticancer Drug Screen. Data for the CLN2oe strain (AID 163);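 also: 0% = growth of vehicle-only control cultures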; details: S. cerevisiae CLN2oe strain, active compounds read high
How it was run: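 Read-out: yeast growth inhibition, expressed relative to vehicle-only controls. The strain bears an engineered cell-cycle alteration.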

[9] = NCI Yeast Anticancer Drug Screen. Data for the bub3 strain (AID 167); details: S. cerevisiae bub3 mutant strain, active compounds read high
How it was run: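 Compounds were applied to a genetically altered yeast strain carrying a cell-cycle control defect. Growth inhibition was scored against vehicle-treated controls.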

[10] = NCI Yeast Anticancer Drug Screen. Data for the wt2 strain (AID 169);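 also: 0% = growth of vehicle-treated yeast cultures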; details: S. cerevisiae wt2 strain growth inhibition, active compounds read high
How it was run: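 Read-out: growth inhibition versus vehicle-treated control cultures after compound exposure of the yeast strain.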

[11] = NCI Yeast Anticancer Drug Screen. Data for the mlh1 strain (AID 171);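 also: 0% = growth of vehicle-treated control cultures of the same strain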; details: S. cerevisiae mlh1 strain growth inhibition, active compounds read high
How it was run: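 Read-out: growth inhibition versus vehicle controls. Strain: engineered yeast with a defined DNA repair or cell cycle defect, compound-treated.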

[12] = NCI Yeast Anticancer Drug Screen. Data for the sgs1 strain (AID 173);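 also: 0% = growth of vehicle-only control cultures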; details: S. cerevisiae sgs1 mutant, active compounds read high
How it was run: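 Read-out: yeast growth inhibition relative to vehicle controls, following compound exposure of a strain with a defined DNA repair/cell cycle alteration.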

[13] = NCI Yeast Anticancer Drug Screen. Data for the mlh1 rad18 strain (AID 175); details: S. cerevisiae mlh1 rad18 strain growth inhibition, active compounds read high
How it was run: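 Yeast w/ defined DNA-repair lesions; compound exposure; growth vs vehicle controls → % inhibition.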

[14] = NCI Yeast Anticancer Drug Screen. Data for the rad18 strain (AID 177); details: S. cerevisiae rad18 mutant growth inhibition, active compounds read high
How it was run: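 Readout: growth inhibition vs vehicle controls. Cells: genetically altered yeast strain, DNA repair defect.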

[15] = at 5.0 µM (retest, dose inferred, filed as 0.5)
[16] = at 50.0 µM (retest, dose inferred, filed as 5.0)

Measured: growth inhibition

COC1=CC(=O)C2C(C1=O)C(c1ccc(Cl)cc1)[C@@H]2C (stereo not given in full)
inactive: [1]; at 1.2 µM 12% | [1]; at 3.7 µM 25% | [2]; at 1.2 µM 11% | [2]; at 3.7 µM 23% | [3]; at 1.2 µM 29% | [3]; at 3.7 µM 64% | [4]; at 1.2 µM 2% | [4]; at 3.7 µM 12% | [4]; [15] 4% | [5]; at 1.2 µM 34% | [5]; at 3.7 µM 49% | [5]; [15] -12% | [6]; at 1.2 µM -3% | [6]; at 3.7 µM 12% | [7]; [15] -10% | [8]; at 1.2 µM 19% | [8]; at 3.7 µM 29% | [9]; at 1.2 µM 24% | [9]; at 3.7 µM 53% | [9]; [15] 41% | [10]; at 1.2 µM 6% | [10]; at 3.7 µM 22% | [11]; at 1.2 µM 20% | [11]; at 3.7 µM 39% | [12]; at 1.2 µM 33% | [12]; at 3.7 µM 48% | [13]; [15] 23% | [14]; at 1.2 µM 14% | [14]; at 3.7 µM 29%
active: [1]; at 11.0 µM 98% | [1]; at 33.0 µM 99% | [1]; at 100.0 µM 99% | [2]; at 11.0 µM 99% | [2]; at 33.0 µM 99% | [2]; at 100.0 µM 99% | [3]; at 11.0 µM 98% | [3]; at 33.0 µM 98% | [3]; at 100.0 µM 98% | [4]; at 11.0 µM 98% | [4]; at 33.0 µM 98% | [4]; [16] 98% | [4]; at 50.0 µM 90.5% | [4]; at 100.0 µM 98% | [5]; at 11.0 µM 99% | [5]; at 33.0 µM 98% | [5]; [16] 99% | [5]; at 50.0 µM 93.8% | [5]; at 100.0 µM 99% | [6]; at 11.0 µM 98% | [6]; at 33.0 µM 99% | [6]; at 100.0 µM 99% | [7]; [16] 98% | [7]; at 50.0 µM 92% | [8]; at 11.0 µM 99% | [8]; at 33.0 µM 99% | [8]; at 100.0 µM 99% | [9]; at 11.0 µM 99% | [9]; at 33.0 µM 99% | [9]; [16] 99% | [9]; at 50.0 µM 90.8% | [9]; at 100.0 µM 99% | [10]; at 11.0 µM 94% | [10]; at 33.0 µM 98% | [10]; at 100.0 µM 99% | [11]; at 11.0 µM 98% | [11]; at 33.0 µM 99% | [11]; at 100.0 µM 99% | [12]; at 11.0 µM 99% | [12]; at 33.0 µM 99% | [12]; at 100.0 µM 98% | [13]; [16] 98% | [13]; at 50.0 µM 90.5% | [14]; at 11.0 µM 97% | [14]; at 33.0 µM 99% | [14]; at 100.0 µM 99%
